Test results reported in the supplement of paper PMC4466140.

Tests used:
Assay in all cases: SPOT peptide array binding signal intensity (averaged, normalized) (arbitrary units (background-subtracted, floor 0; scale differs between SH3 domains)); higher = stronger binding of the SH3 domain to the peptide
SpBzz1-D2 = target: SpBzz1-D2
Summary of the method: (§1)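 Four yeast species supplied the SH3 domains, which were expressed as GST fusions in E. coli BL21(DE3) and purified on glutathione Sepharose. Incubation with cellulose membranes carrying synthetic 15-mer peptides, cysteines exchanged for serines, ran overnight at 4°C at 10 μg/ml in TBS-based blocking buffer. Binding signal is reported as normalized, background-subtracted spot intensity averaged over replicates, in arbitrary units not shared between domains.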

SpCyk3 = target: SpCyk3
Summary of the method: as §1

SpHof1 = target: SpHof1
Summary of the method: as §1

SpHof1-2 = target: SpHof1-2
Summary of the method: as §1

SpHof1-3 = target: SpHof1-3
Summary of the method: as §1

SpHse1 = target: SpHse1
Summary of the method: as §1

SpLsb1 = target: SpLsb1
Summary of the method: as §1

SpLsb4 = target: SpLsb4
Summary of the method: as §1

SpMyo1 = target: SpMyo1
Summary of the method: as §1

SpNbp2 = target: SpNbp2
Summary of the method: as §1

SpPex13 = target: SpPex13
Summary of the method: as §1

SpRvs167 = target: SpRvs167
Summary of the method: as §1

SpSla1-D1-D2 = target: SpSla1-D1-D2
Summary of the method: as §1

SpSla1-D3 = target: SpSla1-D3
Summary of the method: as §1

AgAbp1 = target: AgAbp1
Summary of the method: as §1

AgBbc1 = target: AgBbc1
Summary of the method: as §1

AgBem1-D1 = target: AgBem1-D1
Summary of the method: as §1

AgBzz1-D1 = target: AgBzz1-D1
Summary of the method: as §1

AgBzz1-D2 = target: AgBzz1-D2
Summary of the method: as §1

AgCyk3 = target: AgCyk3
Summary of the method: as §1

AgFus1 = target: AgFus1
Summary of the method: as §1

AgHof1 = target: AgHof1
Summary of the method: as §1

AgHse1 = target: AgHse1
Summary of the method: as §1

AgLsb1 = target: AgLsb1
Summary of the method: as §1

AgLsb4 = target: AgLsb4
Summary of the method: as §1

AgMyo5 = target: AgMyo5
Summary of the method: as §1

AgNbp2 = target: AgNbp2
Summary of the method: as §1

AgRvs167 = target: AgRvs167
Summary of the method: as §1

AgSho1 = target: AgSho1
Summary of the method: as §1

AgSla1-D1-D2 = target: AgSla1-D1-D2
Summary of the method: as §1

AgSla1-D3 = target: AgSla1-D3
Summary of the method: as §1

CaAbp1-D1 = target: CaAbp1-D1
Summary of the method: as §1

CaAbp1-D2 = target: CaAbp1-D2
Summary of the method: as §1

CaBbc1 = target: CaBbc1
Summary of the method: as §1

CaBem1-D1 = target: CaBem1-D1
Summary of the method: as §1

CaBzz1-D1 = target: CaBzz1-D1
Summary of the method: as §1

CaBzz1-D2 = target: CaBzz1-D2
Summary of the method: as §1

CaCyk3 = target: CaCyk3
Summary of the method: as §1

CaFus1 = target: CaFus1
Summary of the method: as §1

CaHof1 = target: CaHof1
Summary of the method: as §1

CaHse1 = target: CaHse1
Summary of the method: as §1

CaLsb1 = target: CaLsb1
Summary of the method: as §1

CaLsb4 = target: CaLsb4
Summary of the method: as §1

CaMyo5 = target: CaMyo5
Summary of the method: as §1

CaNbp2 = target: CaNbp2
Summary of the method: as §1

CaRvs167 = target: CaRvs167
Summary of the method: as §1

CaRvs167-3 = target: CaRvs167-3
Summary of the method: as §1

CaSho1 = target: CaSho1
Summary of the method: as §1

CaSla1-D1-D2 = target: CaSla1-D1-D2
Summary of the method: as §1

CaSla1-D3 = target: CaSla1-D3
Summary of the method: as §1

ScAbp1 = target: ScAbp1
Summary of the method: as §1

ScBbc1 = target: ScBbc1
Summary of the method: as §1

ScBem1-D1 = target: ScBem1-D1
Summary of the method: as §1

ScBzz1-D1 = target: ScBzz1-D1
Summary of the method: as §1

ScBzz1-D2 = target: ScBzz1-D2
Summary of the method: as §1

ScCyk3 = target: ScCyk3
Summary of the method: as §1

ScFus1 = target: ScFus1
Summary of the method: as §1

ScHof1 = target: ScHof1
Summary of the method: as §1

ScHse1 = target: ScHse1
Summary of the method: as §1

ScLsb1 = target: ScLsb1
Summary of the method: as §1

ScLsb2 = target: ScLsb2
Summary of the method: as §1

ScLsb3 = target: ScLsb3
Summary of the method: as §1

ScLsb4 = target: ScLsb4
Summary of the method: as §1

ScMyo3 = target: ScMyo3
Summary of the method: as §1

ScMyo5 = target: ScMyo5
Summary of the method: as §1

ScNbp2 = target: ScNbp2
Summary of the method: as §1

ScPex13 = target: ScPex13
Summary of the method: as §1

ScRvs167 = target: ScRvs167
Summary of the method: as §1

ScSho1 = target: ScSho1
Summary of the method: as §1

ScSla1-D1-D2 = target: ScSla1-D1-D2
Summary of the method: as §1

ScSla1-D3 = target: ScSla1-D3
Summary of the method: as §1

SpAbp1-D1 = target: SpAbp1-D1
Summary of the method: as §1

SpBbc1 = target: SpBbc1
Summary of the method: as §1

SpBzz1-D1 = target: SpBzz1-D1
Summary of the method: as §1

## NQARKPFLLPATELS
SpBzz1-D2
  SPOT peptide array binding signal intensity: ≤ 0
SpCyk3
  SPOT peptide array binding signal intensity: 1
SpHof1
  SPOT peptide array binding signal intensity: 24.5
SpHof1-2
  SPOT peptide array binding signal intensity: 0.5
SpHof1-3
  SPOT peptide array binding signal intensity: 870
SpHse1
  SPOT peptide array binding signal intensity: 770
SpLsb1
  SPOT peptide array binding signal intensity: 11
SpLsb4
  SPOT peptide array binding signal intensity: ≤ 0
SpMyo1
  SPOT peptide array binding signal intensity: ≤ 0
SpNbp2
  SPOT peptide array binding signal intensity: 7
SpPex13
  SPOT peptide array binding signal intensity: ≤ 0
SpRvs167
  SPOT peptide array binding signal intensity: ≤ 0
SpSla1-D1-D2
  SPOT peptide array binding signal intensity: ≤ 0
SpSla1-D3
  SPOT peptide array binding signal intensity: ≤ 0

## DGNEEKPLLPTRPNK
AgAbp1
  SPOT peptide array binding signal intensity: ≤ 0
AgBbc1
  SPOT peptide array binding signal intensity: 977
AgBem1-D1
  SPOT peptide array binding signal intensity: ≤ 0
AgBzz1-D1
  SPOT peptide array binding signal intensity: 9.5
AgBzz1-D2
  SPOT peptide array binding signal intensity: 17.5
AgCyk3
  SPOT peptide array binding signal intensity: ≤ 0
AgFus1
  SPOT peptide array binding signal intensity: ≤ 0
AgHof1
  SPOT peptide array binding signal intensity: 23.8
AgHse1
  SPOT peptide array binding signal intensity: ≤ 0
AgLsb1
  SPOT peptide array binding signal intensity: 47.2
AgLsb4
  SPOT peptide array binding signal intensity: 1730
AgMyo5
  SPOT peptide array binding signal intensity: 0.25
AgNbp2
  SPOT peptide array binding signal intensity: ≤ 0
AgRvs167
  SPOT peptide array binding signal intensity: 43.8
AgSho1
  SPOT peptide array binding signal intensity: ≤ 0
AgSla1-D1-D2
  SPOT peptide array binding signal intensity: ≤ 0
AgSla1-D3
  SPOT peptide array binding signal intensity: ≤ 0
CaAbp1-D1
  SPOT peptide array binding signal intensity: ≤ 0
CaAbp1-D2
  SPOT peptide array binding signal intensity: ≤ 0
CaBbc1
  SPOT peptide array binding signal intensity: 844
CaBem1-D1
  SPOT peptide array binding signal intensity: ≤ 0
CaBzz1-D1
  SPOT peptide array binding signal intensity: 18
CaBzz1-D2
  SPOT peptide array binding signal intensity: 1.75
CaCyk3
  SPOT peptide array binding signal intensity: 7
CaFus1
  SPOT peptide array binding signal intensity: ≤ 0
CaHof1
  SPOT peptide array binding signal intensity: 0.5
CaHse1
  SPOT peptide array binding signal intensity: 6.38
CaLsb1
  SPOT peptide array binding signal intensity: ≤ 0
CaLsb4
  SPOT peptide array binding signal intensity: 3160
CaMyo5
  SPOT peptide array binding signal intensity: ≤ 0
CaNbp2
  SPOT peptide array binding signal intensity: 4.5
CaRvs167
  SPOT peptide array binding signal intensity: 382
CaRvs167-3
  SPOT peptide array binding signal intensity: 22
CaSho1
  SPOT peptide array binding signal intensity: 1.5
CaSla1-D1-D2
  SPOT peptide array binding signal intensity: ≤ 0
CaSla1-D3
  SPOT peptide array binding signal intensity: ≤ 0
ScAbp1
  SPOT peptide array binding signal intensity: ≤ 0
ScBbc1
  SPOT peptide array binding signal intensity: 306
ScBem1-D1
  SPOT peptide array binding signal intensity: 6.5
ScBzz1-D1
  SPOT peptide array binding signal intensity: 34.2
ScBzz1-D2
  SPOT peptide array binding signal intensity: ≤ 0
ScCyk3
  SPOT peptide array binding signal intensity: ≤ 0
ScFus1
  SPOT peptide array binding signal intensity: ≤ 0
ScHof1
  SPOT peptide array binding signal intensity: 41.6
ScHse1
  SPOT peptide array binding signal intensity: 15
ScLsb1
  SPOT peptide array binding signal intensity: 209
ScLsb2
  SPOT peptide array binding signal intensity: 10
ScLsb3
  SPOT peptide array binding signal intensity: 7260
ScLsb4
  SPOT peptide array binding signal intensity: 4200
ScMyo3
  SPOT peptide array binding signal intensity: 0.5
ScMyo5
  SPOT peptide array binding signal intensity: 8.12
ScNbp2
  SPOT peptide array binding signal intensity: ≤ 0
ScPex13
  SPOT peptide array binding signal intensity: 855
ScRvs167
  SPOT peptide array binding signal intensity: 871
ScSho1
  SPOT peptide array binding signal intensity: ≤ 0
ScSla1-D1-D2
  SPOT peptide array binding signal intensity: ≤ 0
ScSla1-D3
  SPOT peptide array binding signal intensity: ≤ 0
SpAbp1-D1
  SPOT peptide array binding signal intensity: ≤ 0
SpBbc1
  SPOT peptide array binding signal intensity: 0.5
SpBzz1-D1
  SPOT peptide array binding signal intensity: ≤ 0
SpBzz1-D2
  SPOT peptide array binding signal intensity: ≤ 0
SpCyk3
  SPOT peptide array binding signal intensity: ≤ 0
SpHof1
  SPOT peptide array binding signal intensity: 0.25
SpHof1-2
  SPOT peptide array binding signal intensity: 0.875
SpHof1-3
  SPOT peptide array binding signal intensity: 1.88
SpHse1
  SPOT peptide array binding signal intensity: ≤ 0
SpLsb1
  SPOT peptide array binding signal intensity: 1100
SpLsb4
  SPOT peptide array binding signal intensity: 3290
SpMyo1
  SPOT peptide array binding signal intensity: ≤ 0
SpNbp2
  SPOT peptide array binding signal intensity: ≤ 0
SpPex13
  SPOT peptide array binding signal intensity: ≤ 0
SpRvs167
  SPOT peptide array binding signal intensity: 467
SpSla1-D1-D2
  SPOT peptide array binding signal intensity: ≤ 0
SpSla1-D3
  SPOT peptide array binding signal intensity: ≤ 0

## ATNVPVAPPPPPASL
AgAbp1
  SPOT peptide array binding signal intensity: ≤ 0
AgBbc1
  SPOT peptide array binding signal intensity: 2.75
AgBem1-D1
  SPOT peptide array binding signal intensity: ≤ 0
AgBzz1-D1
  SPOT peptide array binding signal intensity: 1
AgBzz1-D2
  SPOT peptide array binding signal intensity: ≤ 0
AgCyk3
  SPOT peptide array binding signal intensity: 2
AgFus1
  SPOT peptide array binding signal intensity: ≤ 0
AgHof1
  SPOT peptide array binding signal intensity: 3
AgHse1
  SPOT peptide array binding signal intensity: 27
AgLsb1
  SPOT peptide array binding signal intensity: ≤ 0
AgLsb4
  SPOT peptide array binding signal intensity: ≤ 0
AgMyo5
  SPOT peptide array binding signal intensity: 468
AgNbp2
  SPOT peptide array binding signal intensity: ≤ 0
AgRvs167
  SPOT peptide array binding signal intensity: ≤ 0
AgSho1
  SPOT peptide array binding signal intensity: ≤ 0
AgSla1-D1-D2
  SPOT peptide array binding signal intensity: 4.5
AgSla1-D3
  SPOT peptide array binding signal intensity: ≤ 0
CaAbp1-D1
  SPOT peptide array binding signal intensity: ≤ 0
CaAbp1-D2
  SPOT peptide array binding signal intensity: ≤ 0
CaBbc1
  SPOT peptide array binding signal intensity: ≤ 0
CaBem1-D1
  SPOT peptide array binding signal intensity: ≤ 0
CaBzz1-D1
  SPOT peptide array binding signal intensity: 23
CaBzz1-D2
  SPOT peptide array binding signal intensity: 0.25
CaCyk3
  SPOT peptide array binding signal intensity: 4
CaFus1
  SPOT peptide array binding signal intensity: ≤ 0
CaHof1
  SPOT peptide array binding signal intensity: 1
CaHse1
  SPOT peptide array binding signal intensity: 0.5
CaLsb1
  SPOT peptide array binding signal intensity: ≤ 0
CaLsb4
  SPOT peptide array binding signal intensity: ≤ 0
CaMyo5
  SPOT peptide array binding signal intensity: 13.8
